The inhibition is the change of the read-out against control, counted positive when it falls.

This passage reports inhibition results from ChEMBL document CHEMBL1961873, “Compounds: GSK PKIS; Assays: Nanosyn kinase panel” (2012).

Assay [1] has as its target Sphingosine kinase 1 (Homo sapiens) (UniProt Q9NYA1). The conditions noted are these: at 1 µM.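 Note: mean SPHK1 inhibition value reported from the GSK PKIS kinase panel screen.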
For assay [2], the target named is T1, Sphingosine kinase 2 (Homo sapiens) (UniProt Q9NRA0).
T1 sequence (whole entry): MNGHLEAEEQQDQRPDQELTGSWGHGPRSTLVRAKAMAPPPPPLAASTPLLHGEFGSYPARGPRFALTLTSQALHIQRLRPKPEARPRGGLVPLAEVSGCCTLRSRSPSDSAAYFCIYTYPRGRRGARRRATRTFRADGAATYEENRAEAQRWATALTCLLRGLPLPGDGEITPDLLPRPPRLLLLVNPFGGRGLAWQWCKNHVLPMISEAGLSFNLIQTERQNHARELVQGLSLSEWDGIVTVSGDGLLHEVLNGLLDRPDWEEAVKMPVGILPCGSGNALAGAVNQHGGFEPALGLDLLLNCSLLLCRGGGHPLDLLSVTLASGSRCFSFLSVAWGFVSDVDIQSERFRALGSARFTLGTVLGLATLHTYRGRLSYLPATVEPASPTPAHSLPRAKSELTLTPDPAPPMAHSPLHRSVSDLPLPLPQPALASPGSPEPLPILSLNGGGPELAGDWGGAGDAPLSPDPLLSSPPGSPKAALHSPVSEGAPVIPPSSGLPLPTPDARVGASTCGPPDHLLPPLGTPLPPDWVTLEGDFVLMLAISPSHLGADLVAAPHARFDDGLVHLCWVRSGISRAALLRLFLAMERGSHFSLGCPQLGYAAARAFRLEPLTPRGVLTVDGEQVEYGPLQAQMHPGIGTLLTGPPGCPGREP
Particulars: at 0.1 µM.

Assay [3] deals with T1, Sphingosine kinase 2 (Homo sapiens). Particulars: at 1 µM.
Assay [4] has as its target Casein kinase II subunit alpha (Homo sapiens) (UniProt P68400). The conditions noted are these: at 0.1 µM.
Assay [5] shares this target. Particulars: at 1 µM.
Assay [6] addresses T2, Inhibitor of nuclear factor kappa-B kinase subunit alpha (Homo sapiens) (UniProt O15111).
T2 sequence (whole entry): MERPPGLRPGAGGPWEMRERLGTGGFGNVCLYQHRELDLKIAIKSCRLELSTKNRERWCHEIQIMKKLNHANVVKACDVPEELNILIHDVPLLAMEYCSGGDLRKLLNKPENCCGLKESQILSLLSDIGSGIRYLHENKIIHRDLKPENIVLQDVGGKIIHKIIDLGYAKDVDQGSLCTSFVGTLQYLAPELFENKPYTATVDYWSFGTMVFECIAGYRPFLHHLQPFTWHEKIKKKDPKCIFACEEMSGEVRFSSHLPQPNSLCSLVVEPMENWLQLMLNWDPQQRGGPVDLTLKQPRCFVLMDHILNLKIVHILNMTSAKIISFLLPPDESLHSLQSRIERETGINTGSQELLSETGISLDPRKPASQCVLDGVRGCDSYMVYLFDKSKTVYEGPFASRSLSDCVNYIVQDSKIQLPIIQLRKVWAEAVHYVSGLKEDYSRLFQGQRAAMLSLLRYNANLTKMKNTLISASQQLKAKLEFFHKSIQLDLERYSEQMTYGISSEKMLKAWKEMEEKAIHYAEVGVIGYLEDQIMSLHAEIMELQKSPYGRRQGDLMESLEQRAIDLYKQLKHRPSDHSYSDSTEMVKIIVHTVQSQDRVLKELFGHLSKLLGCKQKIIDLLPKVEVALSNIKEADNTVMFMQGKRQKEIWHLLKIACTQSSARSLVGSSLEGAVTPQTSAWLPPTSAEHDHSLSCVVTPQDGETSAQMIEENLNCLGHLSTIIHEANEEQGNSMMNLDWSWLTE
The conditions noted are these: at 0.1 µM.

In assay [7] the target is T2, Inhibitor of nuclear factor kappa-B kinase subunit alpha (Homo sapiens). Particulars: at 1 µM.
For assay [8], the target named is T3, Inhibitor of nuclear factor kappa-B kinase subunit beta (Homo sapiens) (UniProt O14920).
T3 sequence (whole entry): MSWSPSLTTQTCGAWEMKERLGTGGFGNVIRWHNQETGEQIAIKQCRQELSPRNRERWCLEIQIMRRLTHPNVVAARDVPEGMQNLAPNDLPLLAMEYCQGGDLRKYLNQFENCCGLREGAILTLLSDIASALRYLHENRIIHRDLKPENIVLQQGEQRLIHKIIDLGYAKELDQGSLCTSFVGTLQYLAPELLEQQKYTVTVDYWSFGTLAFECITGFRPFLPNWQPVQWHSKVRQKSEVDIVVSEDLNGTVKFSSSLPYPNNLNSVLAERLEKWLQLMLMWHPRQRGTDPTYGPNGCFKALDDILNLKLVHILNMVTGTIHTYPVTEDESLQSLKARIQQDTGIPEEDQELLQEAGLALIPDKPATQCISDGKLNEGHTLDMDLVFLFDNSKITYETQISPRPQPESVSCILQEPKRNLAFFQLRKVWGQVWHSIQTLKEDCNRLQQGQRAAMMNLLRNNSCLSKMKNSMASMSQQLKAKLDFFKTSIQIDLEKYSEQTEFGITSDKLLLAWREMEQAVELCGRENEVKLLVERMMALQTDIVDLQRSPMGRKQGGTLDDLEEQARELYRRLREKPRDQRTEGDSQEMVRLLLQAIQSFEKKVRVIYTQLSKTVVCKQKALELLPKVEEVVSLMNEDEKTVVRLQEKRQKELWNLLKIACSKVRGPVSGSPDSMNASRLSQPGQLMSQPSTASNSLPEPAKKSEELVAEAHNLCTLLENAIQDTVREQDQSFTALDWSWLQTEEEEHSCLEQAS
Particulars: at 0.1 µM.

Assay [9] concerns the target T3, Inhibitor of nuclear factor kappa-B kinase subunit beta (Homo sapiens). The conditions noted are these: at 1 µM.
Assay [10] deals with T4, Inhibitor of nuclear factor kappa-B kinase subunit epsilon (Homo sapiens) (UniProt Q14164).
T4 sequence (whole entry): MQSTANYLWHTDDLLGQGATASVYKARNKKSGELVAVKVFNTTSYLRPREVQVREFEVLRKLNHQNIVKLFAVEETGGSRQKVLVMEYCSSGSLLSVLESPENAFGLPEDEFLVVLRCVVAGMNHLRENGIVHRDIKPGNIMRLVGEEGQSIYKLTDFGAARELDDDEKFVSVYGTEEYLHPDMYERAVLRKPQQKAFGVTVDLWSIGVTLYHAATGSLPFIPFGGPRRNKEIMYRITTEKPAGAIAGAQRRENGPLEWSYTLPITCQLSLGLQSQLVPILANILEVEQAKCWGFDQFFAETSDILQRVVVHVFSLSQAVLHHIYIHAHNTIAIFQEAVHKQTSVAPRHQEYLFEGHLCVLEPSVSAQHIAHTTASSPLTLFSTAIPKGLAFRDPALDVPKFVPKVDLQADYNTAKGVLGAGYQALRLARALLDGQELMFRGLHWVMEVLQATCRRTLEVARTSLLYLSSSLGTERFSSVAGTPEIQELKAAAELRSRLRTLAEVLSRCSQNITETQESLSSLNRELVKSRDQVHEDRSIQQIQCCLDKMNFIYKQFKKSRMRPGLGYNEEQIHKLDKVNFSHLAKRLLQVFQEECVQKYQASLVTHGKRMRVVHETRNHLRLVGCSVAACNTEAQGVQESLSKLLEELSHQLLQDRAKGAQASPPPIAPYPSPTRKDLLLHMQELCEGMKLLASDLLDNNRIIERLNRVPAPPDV
The conditions noted are these: at 0.1 µM.

Assay [11] has as its target T4, Inhibitor of nuclear factor kappa-B kinase subunit epsilon (Homo sapiens). The conditions noted are these: at 1 µM.
The target in assay [12] is T5, Serine/threonine-protein kinase Nek1 (Homo sapiens) (UniProt Q96PY6).
T5 sequence (whole entry): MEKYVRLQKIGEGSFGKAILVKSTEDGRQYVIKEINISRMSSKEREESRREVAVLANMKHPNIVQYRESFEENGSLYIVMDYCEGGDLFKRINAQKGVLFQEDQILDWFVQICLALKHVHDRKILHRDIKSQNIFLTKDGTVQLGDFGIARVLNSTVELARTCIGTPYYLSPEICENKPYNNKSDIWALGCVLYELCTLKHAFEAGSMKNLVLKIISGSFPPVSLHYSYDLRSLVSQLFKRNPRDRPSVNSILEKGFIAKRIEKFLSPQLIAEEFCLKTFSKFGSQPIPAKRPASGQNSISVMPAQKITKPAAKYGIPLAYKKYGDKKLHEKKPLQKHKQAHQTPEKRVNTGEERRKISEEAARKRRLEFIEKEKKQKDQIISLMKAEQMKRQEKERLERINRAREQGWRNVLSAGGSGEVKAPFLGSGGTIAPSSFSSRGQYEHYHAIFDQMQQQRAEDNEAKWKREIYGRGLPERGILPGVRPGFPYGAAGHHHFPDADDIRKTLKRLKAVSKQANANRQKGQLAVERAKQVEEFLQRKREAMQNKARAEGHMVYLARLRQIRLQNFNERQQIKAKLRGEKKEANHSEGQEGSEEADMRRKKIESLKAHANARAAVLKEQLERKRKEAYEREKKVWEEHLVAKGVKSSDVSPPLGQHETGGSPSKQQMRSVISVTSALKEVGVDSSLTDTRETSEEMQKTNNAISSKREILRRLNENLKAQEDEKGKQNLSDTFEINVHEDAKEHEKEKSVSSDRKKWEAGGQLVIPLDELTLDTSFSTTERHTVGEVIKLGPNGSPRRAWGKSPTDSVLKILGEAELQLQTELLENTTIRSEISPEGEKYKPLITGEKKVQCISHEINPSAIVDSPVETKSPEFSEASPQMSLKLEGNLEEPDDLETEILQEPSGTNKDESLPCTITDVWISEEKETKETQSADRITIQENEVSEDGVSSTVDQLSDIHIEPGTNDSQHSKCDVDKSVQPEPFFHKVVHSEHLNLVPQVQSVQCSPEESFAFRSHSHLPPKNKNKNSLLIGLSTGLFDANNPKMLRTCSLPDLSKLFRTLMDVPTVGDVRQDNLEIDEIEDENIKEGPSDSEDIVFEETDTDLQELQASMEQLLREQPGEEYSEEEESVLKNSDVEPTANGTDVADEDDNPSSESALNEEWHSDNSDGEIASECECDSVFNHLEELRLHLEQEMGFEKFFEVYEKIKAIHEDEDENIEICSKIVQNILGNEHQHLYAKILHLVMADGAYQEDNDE
Particulars: at 0.1 µM.

In assay [13] the target is T5, Serine/threonine-protein kinase Nek1 (Homo sapiens). The conditions noted are these: at 1 µM.
In assay [14] the target is T6, Serine/threonine-protein kinase Nek2 (Homo sapiens) (UniProt P51955).
T6 sequence (whole entry): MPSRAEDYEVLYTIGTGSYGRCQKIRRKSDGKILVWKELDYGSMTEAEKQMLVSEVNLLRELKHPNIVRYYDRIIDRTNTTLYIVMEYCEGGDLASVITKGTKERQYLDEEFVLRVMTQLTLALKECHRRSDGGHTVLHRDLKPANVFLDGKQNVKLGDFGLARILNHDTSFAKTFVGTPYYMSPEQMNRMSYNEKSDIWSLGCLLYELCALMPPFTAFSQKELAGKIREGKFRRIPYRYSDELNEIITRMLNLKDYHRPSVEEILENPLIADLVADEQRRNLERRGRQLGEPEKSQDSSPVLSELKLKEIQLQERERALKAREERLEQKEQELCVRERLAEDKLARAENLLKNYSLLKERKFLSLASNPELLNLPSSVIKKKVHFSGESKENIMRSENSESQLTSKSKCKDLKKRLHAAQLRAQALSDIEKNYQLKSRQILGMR
The conditions noted are these: at 0.1 µM.

Assay [15] addresses T6, Serine/threonine-protein kinase Nek2 (Homo sapiens). The conditions noted are these: at 1 µM.
Assay [16] addresses Serine/threonine-protein kinase Nek6 (Homo sapiens) (UniProt Q9HC98). The conditions noted are these: at 0.1 µM.
The target is the same in assay [17]. The conditions noted are these: at 1 µM.
In assay [18] the target is Serine/threonine-protein kinase Nek7 (Homo sapiens) (UniProt Q8TDX7). Particulars: at 0.1 µM.
For assay [19] the target is unchanged. Particulars: at 1 µM.

The structures appear in SMILES notation.

Sequence of Serine/threonine-protein kinase Nek6 (Homo sapiens) (Q9HC98 whole entry): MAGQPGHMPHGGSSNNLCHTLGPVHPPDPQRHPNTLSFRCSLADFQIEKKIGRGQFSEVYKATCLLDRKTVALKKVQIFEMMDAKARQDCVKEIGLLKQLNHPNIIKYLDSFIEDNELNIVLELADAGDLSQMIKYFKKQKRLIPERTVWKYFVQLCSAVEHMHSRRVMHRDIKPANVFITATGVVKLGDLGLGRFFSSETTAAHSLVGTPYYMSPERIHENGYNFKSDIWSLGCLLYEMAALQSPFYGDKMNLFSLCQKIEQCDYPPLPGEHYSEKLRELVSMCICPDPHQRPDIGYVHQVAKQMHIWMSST
Sequence of Casein kinase II subunit alpha (Homo sapiens) (P68400 whole entry, looked up): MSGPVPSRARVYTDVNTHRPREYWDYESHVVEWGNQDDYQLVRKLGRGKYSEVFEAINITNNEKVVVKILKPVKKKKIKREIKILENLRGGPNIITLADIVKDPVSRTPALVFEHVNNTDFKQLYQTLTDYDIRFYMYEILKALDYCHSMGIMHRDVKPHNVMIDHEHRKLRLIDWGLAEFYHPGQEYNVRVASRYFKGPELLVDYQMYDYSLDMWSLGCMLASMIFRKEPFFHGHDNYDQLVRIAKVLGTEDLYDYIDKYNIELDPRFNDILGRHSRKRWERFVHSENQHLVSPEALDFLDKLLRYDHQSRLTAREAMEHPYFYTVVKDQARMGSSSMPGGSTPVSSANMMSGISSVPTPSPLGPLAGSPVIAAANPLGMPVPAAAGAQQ
Sequence of Serine/threonine-protein kinase Nek7 (Homo sapiens) (Q8TDX7 whole entry, looked up): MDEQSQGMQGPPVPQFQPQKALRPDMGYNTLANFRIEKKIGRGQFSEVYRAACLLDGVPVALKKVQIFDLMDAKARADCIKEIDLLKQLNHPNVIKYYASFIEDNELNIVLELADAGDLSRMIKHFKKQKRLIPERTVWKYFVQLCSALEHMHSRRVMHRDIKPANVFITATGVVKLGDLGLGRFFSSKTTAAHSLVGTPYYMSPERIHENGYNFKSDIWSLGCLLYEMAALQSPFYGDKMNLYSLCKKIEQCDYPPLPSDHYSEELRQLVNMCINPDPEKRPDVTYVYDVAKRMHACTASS
Sequence of Sphingosine kinase 1 (Homo sapiens) (Q9NYA1 whole entry): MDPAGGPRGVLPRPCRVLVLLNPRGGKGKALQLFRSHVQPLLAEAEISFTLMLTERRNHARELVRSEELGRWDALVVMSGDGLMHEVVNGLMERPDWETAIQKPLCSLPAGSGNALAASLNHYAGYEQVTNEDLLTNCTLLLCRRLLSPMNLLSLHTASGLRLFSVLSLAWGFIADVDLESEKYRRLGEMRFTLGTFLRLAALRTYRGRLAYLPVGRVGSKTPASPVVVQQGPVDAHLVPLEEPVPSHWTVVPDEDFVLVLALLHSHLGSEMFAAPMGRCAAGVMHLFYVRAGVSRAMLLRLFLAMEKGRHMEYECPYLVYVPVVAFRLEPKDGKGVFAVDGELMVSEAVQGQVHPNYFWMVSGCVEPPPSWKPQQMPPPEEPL

As to `CCn1c(-c2nonc2N)nc2c(C#CCN)ncc(OCCCN)c21`, the inhibition was -2.44% in assay [1]; 0.6% in assay [2]; -1.33% in assay [3]; -1.18% in assay [4]; 10.1% in [5]; -6.76% in [6]. Further, the inhibition is -0.57% in [7]; -4.65% in assay [8]; 0.63% in assay [9]; 0.53% in assay [10]; 2.04% in [11]; -2.66% in assay [12]. Moreover, the inhibition in assay [13] is -3.17%; in assay [14], -4.61%; in [15], -4.57%; in [16], -0.99%; in assay [17] it was -1.85%; in assay [18], -5.43%. Moreover, the inhibition in assay [19] was -9.67%.
